Source: PubChem BioAssay
KB-3-1 cytotox – qHTS assay for MDR1-selective chemotherapeutics: Primary screen using the parental adenocarcinoma cell KB-3-1. 400,000 compounds, 1.4% hits. Potency, µM (titrated, usually from 46.1 µM), actives largely listed as cytotoxic. KB-3-1 viability, CellTiter-Glo ATP luminescence, 72 h. AID 1347075, 2019; further: nearly all actives have a fitted effect of over 60% in size
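KB-3-1 parental drug-naive adenocarcinoma cells in DMEM/10% FBS, incubated 72 h at 37 C with pin-transferred compounds across a concentration series. Viability by CellTiter-Glo luminescence; concentration-response curves fitted after normalization.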
KB-V1 MDR tox – qHTS assay for MDR1-selective chemotherapeutics: Primary screen using the drug-selected MDR subline cells KB-V1. 400,000 compounds, 3.4% hits. KB-V1 MDR cells viability, CellTiter-Glo, 72 h. Potency, µM (series often up to 46.1 µM), hits mostly cytotoxic. AID 1347076, 2019; further: nearly all actives have a fitted effect of over 60% in size
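KB-V1 MDR subline cells in DMEM (phenol-red free, 10% FBS) exposed to compounds in qHTS concentration series for 72 h at 37 degrees C. Viability read by CellTiter-Glo luminescence; concentration-effect curves fitted after normalization and correction.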
SW480 rereplic – A quantitative high throughput screen for small molecules that induce DNA re-replication in SW480 colon adenocarcinoma cells; SW480 DNA re-replication, Hoechst DNA content imaging, 48 h; Potency, µM (titrated, usually from 46.1 µM), actives largely listed as activators; 340,000 compounds, 1.8% hits; further: nearly all actives have a fitted effect of over 55% in size
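Image-based read-out: total Hoechst fluorescence of nuclei (405 nm excitation, 500-530 nm emission), with hits raising the fraction of high-intensity nuclei. SW480 colon cells incubated 48 hr with compounds at 37 C.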
MCF10A rerep – A quantitative high throughput screen for small molecules that induce DNA re-replication in MCF 10a normal breast cells; MCF 10A DNA re-replication, Hoechst nuclear intensity, 48 h; Potency, µM (titrated, usually from 46.1 µM), most hits filed as activators; 350,000 compounds, 2.9% hits; AID 624296, 2012; further: nearly all actives have a fitted effect of over 50% in size
HT1080-NT tox – qHTS for induction of synthetic lethality in tumor cells producing 2HG: qHTS for the HT-1080-NT fibrosarcoma cell line; AID 686970, 2013; Potency, µM (top dose mostly 46.1 µM), actives largely listed as cytotoxic; 360,000 compounds, 1.6% hits; HT-1080-NT fibrosarcoma viability, CellTiter-Glo ATP luminescence, 48 h;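 further: NT is the 2HG producing partner of a matched IDH1 knockdown line; nearly all actives have a fitted effect of over 55% in size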
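HT-1080-NT fibrosarcoma cells (2HG-overproducing), 750 cells/well in RPMI with 5% FBS, dosed after 2 h and incubated 48 h at 37C. CellTiter-Glo luminescence normalized to DMSO and no-cell wells; concentration-response curves fitted and classed.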
HT1080 IDH1KD tx – qHTS for induction of synthetic lethality in tumor cells producing 2HG: qHTS for the HT-1080-IDH1KD cell line | HT-1080 IDH1 knockdown viability, ATP luminescence, 48 h | AID 686971, 2013 | 360,000 compounds, 2% hits | Potency, µM (titrated, usually from 46.1 µM), most hits filed as cytotoxic
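Viability of IDH1-knockdown HT-1080 fibrosarcoma cells was assessed by CellTiter-Glo after 48 h at 37 °C with titrated compound; concentration-effect curves were classified by fit quality and response size.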
Hits are given with their value; 0 = inactive; ? = inconclusive; - = no result shown; [ ] = dose if it differs, or a comment. Sampled rows, rich in hits. Any-hit rate of the full collection: about 7.9%. The call rests on the fitted dose curve; in most records, active means well fitted curve in the direction sought with a large enough effect; inconclusive means small, poorly fitted or top-dose-only effect, or another doubt; inactive means no such curve, though single readings can be large; an effect the other way counts as inactive or inconclusive.

SMILES | KB-3-1 cytotox | KB-V1 MDR tox | SW480 rereplic | MCF10A rerep | HT1080-NT tox | HT1080 IDH1KD tx
Cc1ccc2c(c1)N(CCCC(=O)NCCCN1CCCCC1)C(=O)CO2 | 0 | 0 | 0 | 0 | 0 | 0
Cc1cc(NC(=O)c2ccc(C(C)(C)C)cc2)no1 | 0 | 0 | 0 | 0 | 0 | 0
CC1CCCC(C)N1CCCNC(=O)c1cc2c(s1)-c1ccccc1OC2 (stereo not given) | 0 | 0 | ? | 0 | ? | 21µM
COc1ccc(CCNC(=O)c2ccc(S(=O)(=O)N(C)c3ccccc3)cc2)cc1OC | 0 | 0 | 0 | 0 | 0 | 0
CCCNC(=O)c1cc(C2CCCN(C(=O)c3cc(C(C)(C)C)nn3C)C2)on1 (stereo not given) | 0 | 0 | - | - | 0 | 0
CNC(=O)C(=O)Nc1ccc2c(c1)N(S(=O)(=O)c1cccs1)CCC2 | 0 | 0 | 0 | 0 | 0 | 0
CC(=NO)C1CCC2C3CCC4CC(=NO)CCC4(C)C3C(C)(O)CC12C (stereo not given) | 0 | 11.6µM | 0 | 0 | 0 | 0
CCNc1nc(NC(C)(C)C)nc(N2CCCCC2)n1 | ? | 0 | 14.6µM | 18.4µM | 0 | 0
O=[N+]([O-])c1ccc(Cl)c(CN2CCN(c3ncc(Cc4ccccc4)cn3)CC2)c1 | ? | 5.17µM | - | - | 0 | 0
COc1ccc2[nH]c(C)c(CCNC(=S)Nc3cc(C)ccc3C)c2c1 | 0 | 0 | 16µM | ? | 0 | 0
CCOc1ccc(-c2nn3c(-c4ccc(F)cc4)nnc3s2)cc1 | 0 | 0 | 0 | 0 | 0 | 0
CCOCCCNC(=O)c1ccc2c(c1)N(CC)C(=O)c1ccccc1S2=O (stereo not given) | ? | 18µM | 0 | 0 | 0 | 0
Cc1csc(NC(=O)c2cccc([N+](=O)[O-])c2C(=O)O)n1 | 0 | 0 | 0 | 0 | 0 | 0
Cc1cc([N+](=O)[O-])nn1CCCC(=O)Nc1cc(Oc2ccccc2)cc([N+](=O)[O-])c1 | 0 | 0 | 0 | 0 | 0 | 0
CC(C(=O)NC1CCCC1)N(C(=O)c1snc(C(N)=O)c1N)c1ccc2c(c1)OCCO2 (stereo not given) | 0 | 16.4µM | 0 | 0 | 0 | 0
CCN1C(=O)C(=O)N(CC(=O)N(C)CC(=O)Nc2ccccc2Cl)C1=O | 0 | 0 | 0 | 0 | 0 | 0
COc1cc(-c2ccc(NC(=O)c3ccc(C)cc3)c(OC)c2)ccc1NC(=O)c1ccc(C)cc1 | 0 | 0 | 2.6µM | 1.6µM | 0 | 0
CN(C)c1ccc(NC(=S)c2ccccn2)cc1 | 14.6µM | ? | ? | 0 | ? | ?
Nc1ccc(-n2nc3ccccc3n2)cc1 | 0 | ? | ? | 23µM | 0 | 0
O=C(NCc1cccc(C(F)(F)F)c1)c1cccc2c1C(=O)c1ccc(N3CCC(Cc4ccccc4)CC3)cc1S2(=O)=O | 0 | 0 | 0 | 5.8µM | ? | 0
CCOc1ccc(Cn2c(=O)sc3ccccc32)cc1OC | ? | 12µM | 0 | ? | 0 | 0
COc1ccccc1Nc1nnc(SCc2nnc(-c3cc(OC)c(OC)c(OC)c3)o2)s1 | 0 | ? | ? | 21µM | 0 | 0
Cc1ccc(NS(=O)(=O)c2ccc(C(=O)N3CC(C)CC(C)C3)cc2)cc1 (stereo not given) | 0 | ? | 0 | 0 | 0 | 0
CS(=O)(=O)N(CC(=O)Nc1ccccc1-c1ccccc1)c1ccccc1 | 0 | 0 | 0 | ? | 0 | 0
